Experimental data reported in paper PMC7862700, “An all-to-all approach to the identification of sequence-specific readers for epigenetic DNA modifications on cytosine”.

Columns and labels:
Assay in all cases: DAPPL (digital affinity profiling via proximity ligation, sequencing); 10 mM Tris-HCl pH 7.5, 50 mM NaCl, 1 mM DTT, 4% glycerol, room temperature, 30 min; GST-TFs on glutathione beads, 16-mer random dsDNA library, 0.1% formaldehyde crosslink after washing; high values mean tight binding
[1] = target: T1, FEV (Homo sapiens, UniProt Q99581 1-238); settings: protein: recombinant; tags: N-terminal GST; dsDNA, one strand shown
T1 sequence: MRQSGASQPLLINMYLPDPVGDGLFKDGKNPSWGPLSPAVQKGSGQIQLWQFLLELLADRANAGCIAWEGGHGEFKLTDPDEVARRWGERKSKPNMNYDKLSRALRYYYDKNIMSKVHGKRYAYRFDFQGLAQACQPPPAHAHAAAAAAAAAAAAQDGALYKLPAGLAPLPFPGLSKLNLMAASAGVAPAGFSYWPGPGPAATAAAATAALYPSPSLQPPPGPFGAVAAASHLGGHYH
How it was run: (§1)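 Pools of DNA-barcoded human transcription factors, expressed in yeast as GST fusions on glutathione beads and combined with a tag-only sample, were incubated with 200 nmole of a 16-mer random double-stranded DNA library. Incubation took 30 min at room temperature in Tris/NaCl/DTT/glycerol buffer and was followed by washing, 0.1% formaldehyde crosslinking, proximity ligation (BsaI/T4 ligase, 1 h, 37 °C), PCR amplification and sequencing on an Illumina NextSeq500. Binding signal is the ratio of a hexamer's read frequency for a factor to its frequency for the tag-only sample.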

[2] = target: ETV5 (Homo sapiens, UniProt P41161 1-510); settings: protein: recombinant; tags: N-terminal GST; dsDNA, one strand shown
ETV5, sequence (P41161 whole entry): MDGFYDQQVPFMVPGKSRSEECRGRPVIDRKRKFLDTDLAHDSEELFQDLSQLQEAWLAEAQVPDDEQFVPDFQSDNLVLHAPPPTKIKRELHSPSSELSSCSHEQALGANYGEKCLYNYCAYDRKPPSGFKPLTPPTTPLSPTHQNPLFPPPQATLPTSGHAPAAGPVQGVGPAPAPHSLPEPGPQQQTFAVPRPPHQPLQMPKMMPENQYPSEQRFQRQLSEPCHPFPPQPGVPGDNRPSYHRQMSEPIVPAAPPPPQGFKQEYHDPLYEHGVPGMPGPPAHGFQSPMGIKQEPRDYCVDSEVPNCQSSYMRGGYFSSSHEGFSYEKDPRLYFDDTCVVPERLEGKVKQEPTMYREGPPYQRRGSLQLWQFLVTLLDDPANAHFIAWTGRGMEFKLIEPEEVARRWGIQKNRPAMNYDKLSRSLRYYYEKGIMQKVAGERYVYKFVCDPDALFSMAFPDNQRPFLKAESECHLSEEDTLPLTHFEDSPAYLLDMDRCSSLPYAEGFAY
How it was run: as §1

[3] = target: HSF1 (Homo sapiens, UniProt Q00613 1-529); settings: protein: recombinant; tags: N-terminal GST; chain copies: 3; dsDNA, one strand shown
HSF1, sequence (Q00613 whole entry): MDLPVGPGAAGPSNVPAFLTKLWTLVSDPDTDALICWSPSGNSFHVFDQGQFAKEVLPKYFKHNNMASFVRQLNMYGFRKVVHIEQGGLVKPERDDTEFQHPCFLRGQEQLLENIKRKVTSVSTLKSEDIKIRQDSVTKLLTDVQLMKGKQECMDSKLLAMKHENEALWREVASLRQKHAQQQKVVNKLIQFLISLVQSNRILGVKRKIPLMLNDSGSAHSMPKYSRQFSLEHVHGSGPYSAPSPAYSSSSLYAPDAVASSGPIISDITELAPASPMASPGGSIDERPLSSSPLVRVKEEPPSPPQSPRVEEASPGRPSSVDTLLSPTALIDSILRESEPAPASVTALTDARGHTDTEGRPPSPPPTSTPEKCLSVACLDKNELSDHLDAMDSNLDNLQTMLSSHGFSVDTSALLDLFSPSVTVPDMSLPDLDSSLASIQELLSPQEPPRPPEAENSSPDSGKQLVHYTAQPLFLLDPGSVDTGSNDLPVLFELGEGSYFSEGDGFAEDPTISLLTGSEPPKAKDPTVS
How it was run: as §1

[4] = target: T2, SPIC (Homo sapiens, UniProt Q8N5J4 1-248); settings: protein: recombinant; tags: N-terminal GST; dsDNA, one strand shown
T2 sequence: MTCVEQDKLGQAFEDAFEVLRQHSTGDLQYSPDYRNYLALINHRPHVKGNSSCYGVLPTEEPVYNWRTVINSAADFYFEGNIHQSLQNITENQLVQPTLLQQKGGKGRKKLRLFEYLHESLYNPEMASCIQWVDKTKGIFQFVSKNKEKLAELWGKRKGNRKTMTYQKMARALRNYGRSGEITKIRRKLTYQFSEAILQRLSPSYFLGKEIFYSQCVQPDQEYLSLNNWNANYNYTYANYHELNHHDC
How it was run: as §1

[5] = target: ELF4 (Homo sapiens, UniProt Q99607 1-663); settings: protein: recombinant; tags: N-terminal GST; dsDNA, one strand shown
ELF4, sequence (Q99607 whole entry): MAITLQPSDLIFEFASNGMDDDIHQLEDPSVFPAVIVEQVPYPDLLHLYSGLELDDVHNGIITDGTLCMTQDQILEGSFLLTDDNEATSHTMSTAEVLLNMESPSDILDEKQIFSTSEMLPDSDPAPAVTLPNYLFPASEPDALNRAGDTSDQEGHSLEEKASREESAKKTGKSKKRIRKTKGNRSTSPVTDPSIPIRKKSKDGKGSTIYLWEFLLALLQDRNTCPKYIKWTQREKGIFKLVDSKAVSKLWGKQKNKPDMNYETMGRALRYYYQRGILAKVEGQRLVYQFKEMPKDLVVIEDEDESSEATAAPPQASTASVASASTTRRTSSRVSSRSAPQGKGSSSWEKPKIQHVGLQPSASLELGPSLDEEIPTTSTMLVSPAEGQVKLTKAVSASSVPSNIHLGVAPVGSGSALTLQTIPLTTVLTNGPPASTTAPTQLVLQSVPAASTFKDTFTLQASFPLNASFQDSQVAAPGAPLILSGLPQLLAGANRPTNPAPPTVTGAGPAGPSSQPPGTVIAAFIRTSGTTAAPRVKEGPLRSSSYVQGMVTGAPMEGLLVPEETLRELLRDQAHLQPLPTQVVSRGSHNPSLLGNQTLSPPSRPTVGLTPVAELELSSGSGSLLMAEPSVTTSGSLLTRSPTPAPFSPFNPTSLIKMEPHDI
How it was run: as §1

[6] = target: T3, ELK4 (Homo sapiens, UniProt P28324-2 1-405); settings: protein: recombinant; tags: N-terminal GST; dsDNA, one strand shown
T3 sequence: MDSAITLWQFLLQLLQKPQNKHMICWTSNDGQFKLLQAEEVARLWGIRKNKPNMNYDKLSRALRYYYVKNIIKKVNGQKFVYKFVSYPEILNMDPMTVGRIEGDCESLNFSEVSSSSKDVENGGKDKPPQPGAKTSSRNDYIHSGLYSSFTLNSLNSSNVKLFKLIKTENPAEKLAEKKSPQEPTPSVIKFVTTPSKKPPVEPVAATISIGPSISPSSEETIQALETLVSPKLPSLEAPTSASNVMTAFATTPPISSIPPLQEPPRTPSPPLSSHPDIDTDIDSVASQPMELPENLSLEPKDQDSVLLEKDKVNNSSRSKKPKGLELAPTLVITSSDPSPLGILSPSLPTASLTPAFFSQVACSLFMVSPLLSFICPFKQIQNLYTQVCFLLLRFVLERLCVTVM
How it was run: as §1

[7] = target: T4, ETV2 (Homo sapiens, UniProt O00321 1-342); settings: protein: recombinant; tags: N-terminal GST; dsDNA, one strand shown
T4 sequence: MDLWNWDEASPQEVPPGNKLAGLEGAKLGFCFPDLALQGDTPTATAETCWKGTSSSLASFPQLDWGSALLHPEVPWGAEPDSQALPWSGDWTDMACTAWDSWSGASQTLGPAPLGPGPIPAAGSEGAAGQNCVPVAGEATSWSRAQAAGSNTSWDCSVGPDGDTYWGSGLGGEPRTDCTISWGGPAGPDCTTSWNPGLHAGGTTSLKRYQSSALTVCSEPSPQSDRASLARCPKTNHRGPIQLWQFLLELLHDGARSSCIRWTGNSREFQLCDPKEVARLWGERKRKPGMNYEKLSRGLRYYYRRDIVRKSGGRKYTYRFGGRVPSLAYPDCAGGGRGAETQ
How it was run: as §1

[8] = target: T5, ELF3 (Homo sapiens, UniProt P78545 1-371); settings: protein: recombinant; tags: N-terminal GST; dsDNA, one strand shown
T5 sequence: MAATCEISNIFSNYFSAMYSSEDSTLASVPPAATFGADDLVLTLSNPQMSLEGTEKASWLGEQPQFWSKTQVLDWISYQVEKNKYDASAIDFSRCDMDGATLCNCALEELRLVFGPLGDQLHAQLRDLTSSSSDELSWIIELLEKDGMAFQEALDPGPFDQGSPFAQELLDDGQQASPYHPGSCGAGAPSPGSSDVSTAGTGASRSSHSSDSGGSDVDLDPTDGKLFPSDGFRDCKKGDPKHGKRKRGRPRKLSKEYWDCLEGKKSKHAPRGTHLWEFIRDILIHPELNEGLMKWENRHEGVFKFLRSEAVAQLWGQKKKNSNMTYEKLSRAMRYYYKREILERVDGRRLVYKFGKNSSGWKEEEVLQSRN
How it was run: as §1

[9] = target: CRX (Homo sapiens, UniProt O43186 1-299); settings: protein: recombinant; tags: N-terminal GST; dsDNA, one strand shown
CRX, sequence (O43186 whole entry): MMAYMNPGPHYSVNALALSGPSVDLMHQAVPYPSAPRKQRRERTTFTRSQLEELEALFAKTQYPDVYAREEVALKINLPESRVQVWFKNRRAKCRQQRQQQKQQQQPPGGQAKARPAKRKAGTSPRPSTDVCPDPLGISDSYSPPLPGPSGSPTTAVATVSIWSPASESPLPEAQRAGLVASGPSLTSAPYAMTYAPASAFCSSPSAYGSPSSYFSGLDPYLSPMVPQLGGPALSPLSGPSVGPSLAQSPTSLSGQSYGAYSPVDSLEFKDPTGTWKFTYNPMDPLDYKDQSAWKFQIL
How it was run: as §1

[10] = target: ETV1 (Homo sapiens, UniProt P50549 1-477); settings: protein: recombinant; tags: N-terminal GST; dsDNA, one strand shown
ETV1, sequence (P50549 whole entry): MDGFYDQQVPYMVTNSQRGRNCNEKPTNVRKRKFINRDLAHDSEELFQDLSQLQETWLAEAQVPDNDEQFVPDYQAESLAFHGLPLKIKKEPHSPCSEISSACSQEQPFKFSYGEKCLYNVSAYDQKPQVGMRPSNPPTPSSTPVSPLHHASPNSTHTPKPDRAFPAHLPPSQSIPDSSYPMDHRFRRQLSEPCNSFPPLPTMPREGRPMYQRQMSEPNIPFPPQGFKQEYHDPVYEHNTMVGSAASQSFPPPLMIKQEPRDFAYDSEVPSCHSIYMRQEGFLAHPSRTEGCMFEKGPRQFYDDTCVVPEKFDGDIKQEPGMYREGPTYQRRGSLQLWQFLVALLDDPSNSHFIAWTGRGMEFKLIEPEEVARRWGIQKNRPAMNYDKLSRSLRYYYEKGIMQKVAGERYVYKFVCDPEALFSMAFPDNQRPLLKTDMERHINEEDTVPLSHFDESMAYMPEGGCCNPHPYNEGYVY
How it was run: as §1

[11] = target: T6, ERF (Homo sapiens, UniProt P50548 1-548); settings: protein: recombinant; tags: N-terminal GST; dsDNA, one strand shown
T6 sequence: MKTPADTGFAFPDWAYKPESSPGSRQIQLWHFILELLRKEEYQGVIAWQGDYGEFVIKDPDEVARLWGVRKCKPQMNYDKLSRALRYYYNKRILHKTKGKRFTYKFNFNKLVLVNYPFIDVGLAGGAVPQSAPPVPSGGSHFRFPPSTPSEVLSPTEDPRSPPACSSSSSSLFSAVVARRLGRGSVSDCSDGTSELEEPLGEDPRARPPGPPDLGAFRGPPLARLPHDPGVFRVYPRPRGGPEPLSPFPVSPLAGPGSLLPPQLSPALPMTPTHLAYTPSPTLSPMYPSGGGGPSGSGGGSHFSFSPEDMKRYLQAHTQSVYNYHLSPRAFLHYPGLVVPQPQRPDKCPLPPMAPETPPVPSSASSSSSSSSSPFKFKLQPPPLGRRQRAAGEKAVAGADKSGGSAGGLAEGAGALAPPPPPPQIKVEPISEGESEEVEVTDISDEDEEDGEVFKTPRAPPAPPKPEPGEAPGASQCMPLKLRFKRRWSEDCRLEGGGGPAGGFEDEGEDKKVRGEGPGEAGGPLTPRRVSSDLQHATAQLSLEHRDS
How it was run: as §1

[12] = target: T7, ETV3L (Homo sapiens, UniProt Q6ZN32 1-361); settings: protein: recombinant; tags: N-terminal GST; dsDNA, one strand shown
T7 sequence: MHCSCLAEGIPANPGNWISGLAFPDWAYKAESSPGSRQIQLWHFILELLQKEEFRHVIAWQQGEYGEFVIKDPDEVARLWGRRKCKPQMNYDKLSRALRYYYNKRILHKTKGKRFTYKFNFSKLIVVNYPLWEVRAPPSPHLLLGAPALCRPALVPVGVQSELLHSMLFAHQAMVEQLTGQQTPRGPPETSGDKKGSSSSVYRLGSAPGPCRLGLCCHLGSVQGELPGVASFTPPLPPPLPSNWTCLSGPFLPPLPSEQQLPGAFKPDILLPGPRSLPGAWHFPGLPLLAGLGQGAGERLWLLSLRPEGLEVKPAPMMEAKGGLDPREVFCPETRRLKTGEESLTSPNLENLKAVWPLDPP
How it was run: as §1

[13] = target: T8, ETS2 (Homo sapiens, UniProt P15036 1-469); settings: protein: recombinant; tags: N-terminal GST; dsDNA, one strand shown
T8 sequence: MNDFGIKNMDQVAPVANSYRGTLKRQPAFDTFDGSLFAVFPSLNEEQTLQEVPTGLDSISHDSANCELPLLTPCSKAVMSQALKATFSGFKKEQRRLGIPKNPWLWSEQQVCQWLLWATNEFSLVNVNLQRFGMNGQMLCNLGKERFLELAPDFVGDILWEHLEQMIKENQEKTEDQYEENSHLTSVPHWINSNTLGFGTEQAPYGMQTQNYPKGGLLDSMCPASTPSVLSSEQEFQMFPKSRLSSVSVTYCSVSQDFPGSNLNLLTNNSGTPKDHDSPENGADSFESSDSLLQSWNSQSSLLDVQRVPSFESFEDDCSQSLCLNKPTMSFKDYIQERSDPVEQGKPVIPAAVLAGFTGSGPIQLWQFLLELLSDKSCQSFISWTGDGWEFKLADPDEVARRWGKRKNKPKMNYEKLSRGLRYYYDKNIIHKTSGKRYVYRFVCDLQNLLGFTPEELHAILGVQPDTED
How it was run: as §1

[14] = target: T9, SPDEF (Homo sapiens, UniProt O95238 1-335); settings: protein: recombinant; tags: N-terminal GST; dsDNA, one strand shown
T9 sequence: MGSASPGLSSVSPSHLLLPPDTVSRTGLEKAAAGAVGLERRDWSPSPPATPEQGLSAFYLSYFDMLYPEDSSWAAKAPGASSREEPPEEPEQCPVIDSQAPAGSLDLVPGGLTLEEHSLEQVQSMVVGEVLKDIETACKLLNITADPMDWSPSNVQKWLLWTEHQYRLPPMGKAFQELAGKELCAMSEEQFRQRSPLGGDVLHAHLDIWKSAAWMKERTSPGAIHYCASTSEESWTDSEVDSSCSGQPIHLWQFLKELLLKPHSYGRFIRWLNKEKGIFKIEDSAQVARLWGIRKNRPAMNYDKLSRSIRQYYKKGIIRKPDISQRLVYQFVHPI
How it was run: as §1

[15] = target: T10, ETV7 (Homo sapiens, UniProt Q9Y603 1-341); settings: protein: recombinant; tags: N-terminal GST; dsDNA, one strand shown
T10 sequence: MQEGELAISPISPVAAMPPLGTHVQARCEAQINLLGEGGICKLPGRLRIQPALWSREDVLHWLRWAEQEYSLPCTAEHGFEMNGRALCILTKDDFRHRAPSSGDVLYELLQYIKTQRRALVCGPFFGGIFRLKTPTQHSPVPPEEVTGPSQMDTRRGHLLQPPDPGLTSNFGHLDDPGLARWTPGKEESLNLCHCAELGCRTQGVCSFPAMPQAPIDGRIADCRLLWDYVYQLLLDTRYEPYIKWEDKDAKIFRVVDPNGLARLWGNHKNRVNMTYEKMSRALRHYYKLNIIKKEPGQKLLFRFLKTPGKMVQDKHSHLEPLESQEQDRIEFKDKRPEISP
How it was run: as §1

[16] = target: T11, ELF5 (Homo sapiens, UniProt Q9UKW6-2 1-255); settings: protein: recombinant; tags: N-terminal GST; dsDNA, one strand shown
T11 sequence: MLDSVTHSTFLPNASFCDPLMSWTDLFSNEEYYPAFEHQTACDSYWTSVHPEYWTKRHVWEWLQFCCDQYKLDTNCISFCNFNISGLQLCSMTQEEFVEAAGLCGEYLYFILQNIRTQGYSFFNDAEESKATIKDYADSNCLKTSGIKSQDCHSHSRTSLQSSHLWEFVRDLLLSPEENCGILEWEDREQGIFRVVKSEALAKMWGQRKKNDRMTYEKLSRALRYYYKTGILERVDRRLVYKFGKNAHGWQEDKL
How it was run: as §1

[17] = target: T12, ETV3 (Homo sapiens, UniProt P41162-2 1-143); settings: protein: recombinant; tags: N-terminal GST; dsDNA, one strand shown
T12 sequence: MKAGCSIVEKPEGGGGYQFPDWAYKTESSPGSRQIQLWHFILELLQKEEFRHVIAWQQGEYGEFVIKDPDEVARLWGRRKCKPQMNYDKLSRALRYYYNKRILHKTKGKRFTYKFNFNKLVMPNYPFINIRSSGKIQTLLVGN
How it was run: as §1

[18] = target: ETV6 (Homo sapiens, UniProt P41212 1-452); settings: protein: recombinant; tags: N-terminal GST; dsDNA, one strand shown
ETV6, sequence (P41212 whole entry): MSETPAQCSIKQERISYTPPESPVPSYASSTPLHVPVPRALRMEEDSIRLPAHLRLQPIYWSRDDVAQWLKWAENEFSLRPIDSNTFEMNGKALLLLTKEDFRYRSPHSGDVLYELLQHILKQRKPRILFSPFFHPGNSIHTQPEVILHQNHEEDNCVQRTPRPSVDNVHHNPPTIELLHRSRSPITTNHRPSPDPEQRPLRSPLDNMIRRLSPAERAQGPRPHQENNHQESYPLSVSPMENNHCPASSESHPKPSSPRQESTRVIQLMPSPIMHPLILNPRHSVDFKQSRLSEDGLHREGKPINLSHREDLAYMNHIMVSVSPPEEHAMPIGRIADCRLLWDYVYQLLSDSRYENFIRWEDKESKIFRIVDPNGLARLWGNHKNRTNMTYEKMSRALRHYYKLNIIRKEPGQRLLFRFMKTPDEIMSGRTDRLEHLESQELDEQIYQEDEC
How it was run: as §1

Sequence: TAATAA
- binding signal [1]: 1.13 fold enrichment (6-mer frequency, TF over GST control)
- binding signal [2]: 1.22 fold enrichment (6-mer frequency, TF over GST control)
- binding signal [3]: 1.76 fold enrichment (6-mer frequency, TF over GST control)
- binding signal [4]: 1.17 fold enrichment (6-mer frequency, TF over GST control)
- binding signal [5]: 1.21 fold enrichment (6-mer frequency, TF over GST control)
- binding signal [6]: 1.06 fold enrichment (6-mer frequency, TF over GST control)
- binding signal [7]: 1.17 fold enrichment (6-mer frequency, TF over GST control)
- binding signal [8]: 1.21 fold enrichment (6-mer frequency, TF over GST control)
- binding signal [9]: 2.43 fold enrichment (6-mer frequency, TF over GST control)
- binding signal [10]: 1.12 fold enrichment (6-mer frequency, TF over GST control)
- binding signal [11]: 1.28 fold enrichment (6-mer frequency, TF over GST control)
- binding signal [12]: 1.24 fold enrichment (6-mer frequency, TF over GST control)
- binding signal [13]: 1.21 fold enrichment (6-mer frequency, TF over GST control)
- binding signal [14]: 1.19 fold enrichment (6-mer frequency, TF over GST control)
- binding signal [15]: 1.14 fold enrichment (6-mer frequency, TF over GST control)
- binding signal [16]: 1.15 fold enrichment (6-mer frequency, TF over GST control)
- binding signal [17]: 1.11 fold enrichment (6-mer frequency, TF over GST control)
- binding signal [18]: 1.17 fold enrichment (6-mer frequency, TF over GST control)
